Experimental data published in PubChem BioAssay (NCI).
About 83,000 compounds went through this panel and 20% of them were active in at least one assay; those are over-represented in the sample as a whole.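 Plates (96-well) were seeded with cells, treated with compound at one concentration, and incubated for 48 hours before percent growth was determined.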 The source made the active and inactive calls.

Test system: NCI-H322M lung
Assay: NCI-60 one-dose screen, 48 h (100 = growth as untreated, 0 = no growth, -100 = all killed)
Conditions: 10 µM unless noted
Protocol: Growth inhibition of the NCI-H322M human Non-Small Cell Lung tumor cell line is measured as a screen for anti-cancer activity. Cells are grown in 96 well plates and exposed to the test compound for 48 hours. Compounds are tested at a single concentration, which is 10^-5 M for most compounds. The reported endpoint is percent growth (GI% or GIPRCNT), where numbers from 0 - 100% represent growth inhibition, and numbers from -100% - 0 represent cell death. For example, a value of 40 represents 60% growth inhibition. A value of 0 means no net growth occurred over the course of the experiment. A value of -40 indicates 40% of cells at the beginning of the experiment died by the end of the experiment. A value of -100 means all cells are dead at the end of the experiment.
NCI-60 Human Tumor Cell Lines Screen was performed using the standard one-dose NCI protocol, which is described in more detail at https://dtp.cancer.gov/discovery_development/nci-60/default.htm.
Compounds with GIPRCNT values below 10 were considered active. Activity score was based on GIPRCNT using the following formula: […]
Score is 0 for GIPRCNT values of 100 or above, 50 for GIPRCNT values of 0, and 100 for GIPRCNT values of -100.

| Structure (SMILES) | growth |
| --- | --- |
| COc1ccc(Cn2nc3c(c2-c2cc(OC)c(OC)c(OC)c2)-c2oncc2CC3)cc1 | 99% (inactive) |
| Cc1ccc2[nH]c(=O)cc(-n3nncc3COc3ccc(C=O)cc3)c2c1 | 103% (inactive) |
| O=C1Nc2ccccc2/C1=C\c1cccc(/C=C2/C(=O)Nc3ccccc32)n1 | -70.8% (active) |
| CC(=O)c1cc2c(N)c(C(=O)Nc3cncc4ccccc34)sc2nc1C | 113% (inactive) |
| CN1CCN(c2ccc(NC3=C(Cl)C(=O)c4ncccc4C3=O)cc2C#N)CC1 | 103% (inactive) |
| CCCCCCOc1ccc(C(=N)N(CCCC)CCCC)c2ccccc12 | -93.6% (active) |
| C[C@H]1[C@H](C)CC[C@]2(CO)CC[C@]3(C)C(=CC[C@@H]4[C@@]5(C)CCCNC(C)(C)[C@@H]5CC[C@]43C)[C@H]12 | -17.9% (active) |
| CN1CCCC1=Nc1ccccc1 | 99.2% (inactive) |
| O=C1CCC(NC(=S)Nc2ccccc2)N1 (stereo not given) | 99.5% (inactive) |
| C#CC(=O)Nc1cccc2c1cc(C)n2-c1nc2c(c(NCc3ccccc3)n1)CCCC2 | -82.4% (active) |
| Cc1cc2nc(-c3ccccc3)c(-c3ccccc3)nc2cc1C | 112% (inactive) |
| O=C(Nc1sc2c(c1C(=O)O)CCCC2)c1cccc(C(F)(F)F)c1 | 95% (inactive) |
| Clc1nc(Cl)c2ncn(CC3(Cn4cnc5c(Cl)nc(Cl)nc54)COC3)c2n1 | -100% (active) |
| CN1CCN(CC#CCNC(=O)[C@]23CCC(C)(C)C[C@H]2C2=CC[C@@H]4[C@@]5(C)Cc6c([nH]c7ccccc67)C(C)(C)[C@@H]5CC[C@@]4(C)[C@]2(C)CC3)CC1 | 88.7% (inactive) |
| CCNNC(=O)[C@@H]1[C@H](c2cc(OC)c(OC)c(OC)c2)c2cc3c(cc2[C@H](O)[C@H]1CO)OCO3 | 43.7% (inactive) |
| CC(=O)N1N=C(c2cccc(Nc3ccncc3)c2)CC1c1ccccc1 (stereo not given) | 93.3% (inactive) |
| COc1cccc2cc(-c3cc4ccccc4[nH]3)/c(=N/C(=S)Nc3ccc(C)cc3)oc12 | 80.1% (inactive) |
| Cc1ccccc1C(c1ccccc1)c1ccccc1C | 90.9% (inactive) |
| CC[C@H](CC[C@@H](C)[C@H]1CC[C@H]2[C@@H]3CC=C4C[C@@H](OCCc5nn[nH]n5)CC[C@]4(C)[C@H]3CC[C@]12C)C(C)C | 101% (inactive) |
| [2H]C1([2H])NC([2H])([2H])C([2H])([2H])N(c2ccc(Nc3ncc4cc(C(=O)N(C)C)n(C5CCCC5)c4n3)nc2)C1([2H])[2H] | 78.7% (inactive) |

| Structure (SMILES) | growth |
| --- | --- |
| N/C(=N\N=C\c1cc2ccccc2s1)N/N=C/c1cc2ccccc2s1 | 108% (inactive) |
| Fc1ccc(C2CC(c3cccc(Nc4ccncc4)c3)=NN2c2ccccc2)cc1 (stereo not given) | 70.6% (inactive) |
| CCCNC(=O)Oc1ccc(/C(=C(\C)c2ccccc2)c2ccc(OCCN3CCCCC3)cc2)cc1 | 83.3% (inactive) |
| O=S(=O)(c1cccc(NC2=Nc3cccc4cccc2c34)c1)N1CCCC1 | 80.1% (inactive) |
| CC(=O)O[C@H]1CC[C@@]2(C)[C@@H](CC[C@@H]3[C@@H]2CC[C@@]2(C)[C@H]3CC[C@]2(O)C(C)=O)C1 | 91.9% (inactive) |
| O=S(=O)(c1ccc(N/N=C\c2ccccc2)cc1)c1ccc(N/N=C/c2ccccc2)cc1 | 80% (inactive) |
| FCc1nc2nc(Cl)c(Cl)nc2[nH]1 | 113% (inactive) |
| NC(=O)c1cccc(-n2ccc3cc(NC(=O)Nc4cc(C(F)(F)F)cc(C(F)(F)F)c4)ccc32)n1 | 71.4% (inactive) |
| COC(=O)C1NC(=S)N(c2ccc(Cl)cc2)C1/C=C/c1ccccc1 (stereo not given) | 110% (inactive) |
| O=C(CSc1nc2sc3c(c2c(=O)n1Cc1ccccc1)CCCC3)N1CCN(c2ccccc2)CC1 | 89.4% (inactive) |
| CC(=O)[C@@H]1CC[C@]2(C(=O)n3ccnc3)CC[C@]3(C)[C@H](CC[C@@H]4[C@@]5(C)Cc6c([nH]c7ccccc67)C(C)(C)[C@@H]5CC[C@]43C)[C@@H]12 | 95.3% (inactive) |
| O=C(CCN1CCCC1)Nc1ccc2c(Nc3ccccc3)c3ccccc3nc2c1 | 7.35% (active) |
| COc1ccc(C2CC(c3cccc(Nc4ccncc4)c3)=NN2c2ccccc2)cc1 (stereo not given) | 68.2% (inactive) |
| Cn1c2c(Cl)c(Cl)ccc2c2cc(N)[nH]c(=O)c21 | 103% (inactive) |
| c1ccc(C2CC(c3cccc(Nc4ccncc4)c3)=NN2c2ccccc2)cc1 (stereo not given) | 82.5% (inactive) |
| Cc1ccc2nc3c(cc2c1)CSc1nnc(-c2ccc[nH]c2=S)n1N3 | 99.9% (inactive) |
| O=C(c1ccccc1)N1N=C(c2ccc(-n3ccc(C(F)(F)F)n3)cc2)CC1c1ccc[nH]1 (stereo not given) | 80.6% (inactive) |
| CS(=O)(=O)Nc1cc(-c2ccc3ncnc(Nc4ccc5[nH]ncc5c4)c3c2)cnc1Cl | 74.1% (inactive) |
| COc1cc(/C=N/NC(=O)c2ccccc2Nc2cccc(C(F)(F)F)c2)ccc1O | 103% (inactive) |
| C=C(C)[C@@H]1CC[C@]2(C(=O)NCCCN(CCC#N)CCC#N)CC[C@]3(C)[C@H](CC[C@@H]4[C@@]5(C)CCC(=O)C(C)(C)[C@@H]5CC[C@]43C)[C@@H]12 | 104% (inactive) |
